target: Homeobox protein Hox-A13 (Mus musculus) (UniProt Q62424); assay: disruptors of Hoxa13 oligonucleotide interaction – biochemical, fluorescence polarization, labeled oligonucleotide, primary screen (AID 1185); settings: Hoxa13:DNA binding, 15 min, higher = more signal, called active from +8 up or from −8 down
Sequence (Q62424 whole entry, looked up): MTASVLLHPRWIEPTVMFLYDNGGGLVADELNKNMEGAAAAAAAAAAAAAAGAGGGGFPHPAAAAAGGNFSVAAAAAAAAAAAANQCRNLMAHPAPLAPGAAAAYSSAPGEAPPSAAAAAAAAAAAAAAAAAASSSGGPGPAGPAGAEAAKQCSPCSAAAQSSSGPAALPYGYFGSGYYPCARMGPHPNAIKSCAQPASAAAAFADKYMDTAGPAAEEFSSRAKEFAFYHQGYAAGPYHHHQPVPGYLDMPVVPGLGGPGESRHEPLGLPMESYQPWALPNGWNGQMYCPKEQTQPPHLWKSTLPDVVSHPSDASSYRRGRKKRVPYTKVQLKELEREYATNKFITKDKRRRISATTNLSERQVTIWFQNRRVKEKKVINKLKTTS

z-score, inactive:
COCCOC(=O)N1C(=O)[C@@]2(c3cc(C#CCCO)ccc31)[C@H](c1ccc(OCCO)cc1)N1[C@H](c3ccccc3)[C@H](c3ccccc3)OC(=O)[C@H]1[C@@H]2C(=O)N1CCc2cc(OC)c(OC)cc2C1 2.71
O=C1c2ccccc2C(=O)C2CC([C@H]3Oc4ccccc4S(=O)(=O)N4CCC[C@@H]34)=CCC12 (stereo not given in full) -1.77
O=[N+]([O-])c1ccc(C[n+]2ccc(-c3ccc(CO)cc3)cc2)o1 -3.8
Cc1ccc(F)cc1S(=O)(=O)N[C@@H]1CCN(C(=O)c2ccc(OC(C)C)cc2)C1 -5.21
COCCOC(=O)N1C(=O)[C@@]2(c3cc(C#CCNC(N)=O)ccc31)[C@H](c1ccc(OCCO)cc1)N1[C@H](c3ccccc3)[C@H](c3ccccc3)OC(=O)[C@H]1[C@@H]2C(=O)N1CCN(c2ncccn2)CC1 0.513
COCCCNC(=O)[C@]1(CCS(=O)(=O)c2ccccc2)N=C(c2ccc(OCCCO)cc2)O[C@@H]1c1ccccc1 -4.72
O=C1O[C@H](c2ccccc2)[C@H](c2ccccc2)N2[C@H]1[C@@H](C(=O)N1CCCCCCC1)[C@]1(C(=O)Nc3ccccc31)[C@H]2c1ccc(O)cc1 2.7
CN(C)C(=O)[C@]1(Cc2ccccc2N=[N+]=[N-])N=C(c2ccc(OCCCO)cc2)O[C@@H]1c1ccccc1CN=[N+]=[N-] -4.68
CCOC(=O)C[C@H]1[C@H](OC(=O)Cc2ccc3c(c2)OCO3)[C@@H](NC(=O)c2ccccc2)c2cc(OCCCO)ccc2N1C(=O)c1ccccc1 -3.12
CCCc1cc2c(n1Cc1ccc(OC)cc1)C(C)C1CN(C(=O)c3ccccc3)C(C)(C(=O)OC)C21 (stereo not given) -3.45
COC(=O)[C@@]1(Cc2ccc(OC)cc2)[C@H]2c3cc(C(=O)N(C)C)n(CCF)c3C[C@H]2CN1C(=O)c1ccccc1 -3.59
C[N+](C)(C)CCCCCCNC(=O)[C@@H]1C[C@@H]2C(=O)NCC(=O)N2[C@@H]1c1ccc(O)cc1 -1.98
COCC(=C=CC[C@@H](O)c1ccccc1OCCO)C[C@@H](O)COCc1ccccc1 -4.38
CC(C)=CCCC(C)=CC(O)C1C=CC2C(=O)N(c3ccccc3)C(=O)C2N1Nc1ccc([N+](=O)[O-])cc1 (stereo not given) -4.57
COC(=O)[C@@]1(Cc2ccccc2)[C@H]2c3cc(C(=O)N(C)C)n(Cc4ccccn4)c3C[C@H]2CN1C(=O)c1ccccc1 -4.92
COCCOC(=O)N1C(=O)[C@@]2(c3cc(C#CC4(O)CCCCCC4)ccc31)[C@H](C(=O)N1CCc3cc(OC)c(OC)cc3C1)[C@H]1C(=O)O[C@H](c3ccccc3)[C@H](c3ccccc3)N1[C@@H]2c1ccccc1OCCO 0.772
C=CCN1C(=O)[C@@]2(O[C@@H](CCn3cc([C@H](O)c4ccccc4)nn3)[C@H]([Si](C)(C)c3ccc(OC)cc3)[C@H]2C)c2cc(NC(=O)c3ccc(OC)cc3)ccc21 -4.41
C#CCNS(=O)(=O)N(C)C -0.146
O=C(O)[C@@]1(Cc2ccccc2)COC(c2ccc(OCCCO)cc2)=N1 -1.29
COc1ccc([Si](C)(C)[C@@H]2[C@@H](CCO)O[C@]3(C(=O)N(Cc4ccccc4)c4ccc(N5CCCCC5=O)cc43)[C@H]2C)cc1 -4.29
CC1CC/C=C\[C@H]2OC34C=CCN(Cc5ccccc5)C(=O)[C@H]3N(CCO)C(=O)[C@@H]4C2C(=O)O1 (stereo not given in full) -4.51
C=C(COC)C(=O)CC[C@H](OC(=O)c1ccccc1-c1ccccc1C(=O)O)c1ccc(CO)o1 -6.22
C=CC[C@@]1(C(=O)NCCN2CCOCC2)N=C(c2ccc(OCCCO)cc2)O[C@@H]1c1ccccc1 -6.6
CC(C)(C)OC(=O)CC[C@@]1(C(=O)N2CCCCC2)N=C(c2ccc(OCCCO)cc2)O[C@@H]1c1ccccc1CN=[N+]=[N-] -4.37
C=CCOC(=O)[C@H]1[C@@H]2C(=O)O[C@@H](c3ccccc3)[C@@H](c3ccccc3)N2[C@@H](c2ccc(OCCOC(=O)[C@H]3C[C@H]4C(=O)N[C@@H](CCCCN(C)C)C(=O)N4[C@H]3c3ccc(O)cc3)cc2)[C@]12C(=O)Nc1ccccc12 4.13
COc1cc(C(O)C2C=CC3C(=O)N(C)C(=O)C3N2NC(=O)OC(C)(C)C)cc(OC)c1OC (stereo not given) -1.27
CC(=O)NCCCC[C@@H]1NC(=O)[C@H]2C[C@@H](C(=O)NCCCCCN)[C@@H](c3cccc(OCCO)c3)N2C1=O -2.28
CC(C)C[C@@H]1NC(=O)[C@@]23C(=O)N[C@@H](Cc4ccccc4)C2[C@H](C)[C@@]2(C)O[C@H]2C3/C=C/C/C=C\CNC(=O)[C@@H]2CCCN2C1=O (stereo not given in full) -6.29
CC1C=C(CCCO)C=C(C(=O)OCCS(C)(=O)=O)C(C(=O)OCCS(C)(=O)=O)=CN1Cc1cccc(OC(F)(F)F)c1 (stereo not given) -7.2
CCOC(=O)C1=CC[C@@H](c2ccccc2)N(S(=O)(=O)c2ccc(C)cc2)[C@H]1C=C(C)C -0.721
CC1CC/C=C\[C@H]2OC34C=CCN(c5ccc(Cl)cc5)C(=O)[C@H]3N(C(CO)C(C)C)C(=O)[C@]4(C)C2C(=O)O1 (stereo not given in full) -5.44
COC(=O)[C@@]1(Cc2ccc(OC)cc2)[C@H]2c3cc(C(=O)N(C)C)n(Cc4cc(C)n(C)n4)c3C[C@H]2CN1C(=O)c1ccccc1 -5.1
COC(=O)[C@@]1(Cc2ccccc2)[C@H]2c3cc(C(=O)N(C)C)n(Cc4ccc(O)c(OC)c4)c3C[C@H]2CN1C(=O)c1ccccc1 -5.2
COc1ccc(C#Cc2ccc3c(c2)[C@]2(C(=O)N3)[C@H](c3ccc(OCCO)cc3)N3[C@H](c4ccccc4)[C@H](c4ccccc4)OC(=O)[C@H]3[C@@H]2C(=O)N2CCN(c3ncccn3)CC2)cc1 1.1
O=C1CSC(c2cccc([N+](=O)[O-])c2)N1c1ccccc1 (stereo not given) 1.07
